Screening results from PubChem.
Hits are enriched below; roughly 10% of the tested compounds scored in any of these assays.
HCT116 PTEN-null = growth suppressors of cells with PTEN tumor suppressor deletion; HCT116 PTEN-null viability, CellTiter-Glo, 60 h; active compounds read low; viability, % at 10 µM; 1.2% of 140,000 active; AID 827;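 active = viability at or below a set limit, 4 SD under the median of all tested compounds, cut at about 3.7% in these data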;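 note: PTEN knockout HCT116 line with beta catenin targeted HCT116 as companion control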
L major viab = inhibitors of Leishmania major promastigote growth. 9% of 200,000 active. AID 1063. inhibition, % at 10 µM. Leishmania major promastigotes, resazurin fluorescence viability; in the data active = inhibition above about 50%;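 note: promastigotes grown with compound for 44 hours at 28 °C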
HCT116 bCat-KO = beta-catenin-lacking colon tumor cell growth suppression. HCT116 beta-catenin knockout viability, CellTiter-Glo, 60 h; active compounds read low. viability, % at 10 µM. 1.5% of 140,000 active. AID 818;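 active = viability at or under a set limit, the compound median less 4 SD, cut at about 6% in these data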;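 note: 0% = Hyamine 1622 control at 20 µM and 100% = untreated cell control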
p97 inhibitor = human p97 ATPase inhibition; P55072; recombinant p97 ATPase, Kinase-Glo ATP luminescence, 3 h; inhibition, % at 8 µM; 0.42% of 220,000 active; AID 1481; in the data active = inhibition above about 15%;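 note: 0% = DMSO vehicle and 100% = wells lacking enzyme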
INS promoter inh = TRM-6 insulin promoter activity inhibition | TRM-6 cells (human fetal islet line), insulin promoter-eGFP reporter, imaging; reporter expression induced with tamoxifen | inhibition, % at 2 µM | 0.9% of 130,000 active | AID 1273;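 active = inhibition above the mean plus 3 SD, with well images judged a real hit on visual review, cut at about 60% in these data, passing the limit was not always enough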
ROMK primary = modulators of human ROMK potassium channel | Tet-inducible ROMK, thallium flux fluorescence; actives lie on both sides | 2% of 130,000 active | B-score at 10 µM;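 active = signal ratio slope over the read window, or its plate-corrected B-score, at least 3 SD from the plate mean, either direction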;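 note: B-score of the F/F0 ratio slope over 7 to 12 s after thallium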
Target sequence (P48048 whole entry, looked up): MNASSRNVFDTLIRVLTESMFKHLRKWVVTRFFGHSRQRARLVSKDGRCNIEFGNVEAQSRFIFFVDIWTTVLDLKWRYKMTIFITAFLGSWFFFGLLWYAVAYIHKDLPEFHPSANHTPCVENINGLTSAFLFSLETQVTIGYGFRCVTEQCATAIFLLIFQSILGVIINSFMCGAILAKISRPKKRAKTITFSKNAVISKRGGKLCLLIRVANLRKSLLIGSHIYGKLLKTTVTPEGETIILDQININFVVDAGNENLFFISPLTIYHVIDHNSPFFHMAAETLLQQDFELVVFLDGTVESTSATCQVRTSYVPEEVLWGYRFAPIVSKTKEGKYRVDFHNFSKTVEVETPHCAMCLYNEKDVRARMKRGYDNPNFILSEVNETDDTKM
Numbers without * were called inactive; . = no result given.

SMILES	HCT116 PTEN-null	L major viab	HCT116 bCat-KO	p97 inhibitor	INS promoter inh	ROMK primary
O=C(OCC(=O)N1CCCC1)c1cncc(Br)c1	96.1	3.3	91.4	2.6	100.0*	0.714
COc1ccc(OC)c(NC(=O)CN(c2ccc(C)cc2)S(=O)(=O)c2c(C)noc2C)c1	80.6	74.7*	91.5	1.6	.	.
Cc1ccc(C(=O)NCC(=O)NCC(=O)OCC(=O)c2cccs2)cc1	88.7	-1.4	88.3	3.1	-471.4	-0.666
O=C(NCCCN1CCOCC1)C(Sc1ccccc1)c1ccccc1 (centres undefined)	99.7	90.5*	104.7	-0.8	-13.0	.
N=c1c2c(-c3ccccc3)c(-c3ccccc3)n(Cc3ccco3)c2ncn1CCO	1.7*	100.4*	1.4*	-1.7	-326.7	-2.49
O=C(Nc1ncc2c(n1)CC(c1ccco1)CC2=O)c1ccccc1 (centres undefined)	100.0	1.4	89.4	3.0	-6.7	.
COc1ccc(N2CCN(C(=O)c3cc(N4C(=O)C5C6CCC(C6)C5C4=O)ccc3Cl)CC2)cc1 (centres undefined)	83.1	85.7*	92.0	2.8	-8.1	-2.34
O=C(Nc1cc(Oc2ccccc2)cc([N+](=O)[O-])c1)C12CC3CC(C1)CC(n1cnc(Cl)n1)(C3)C2	44.5	80.1*	62.3	3.2	.	-0.538
O=C1CSC(=S)N1CC1CCCO1 (centres undefined)	61.1	80.9*	68.4	2.5	.	0.691
Brc1ccc(N=Nc2ccc3ccccc3n2)cc1	.	.	.	-36.1	.	.
CN(C)C(=O)c1ccc(COc2ccccc2Br)o1	90.7	-2.5	94.7	-5.3	-421.1	-0.891
COc1ccc(-n2c(COc3cccc4ccccc34)nnc2SC(C)C(=O)O)cc1 (centres undefined)	.	-7.3	.	-4.8	-11.1	0.188
CCOc1ccc(NC(=S)N(CCc2c(C)[nH]c3ccccc23)Cc2cccnc2)cc1	90.3	100.2*	83.9	-3.4	40.0	1.02
CCCOc1ccc(-c2nc(-c3ccc(N)cc3)cs2)cc1	.	.	.	-0.7	.	.
Cc1ccc([N+](=O)[O-])cc1-c1ccc(/C=N\n2nnnc2N)o1	80.7	51.3*	39.3	6.1	10.7	.
CCOc1cc(CNCCO)cc(Br)c1OCc1ccc(Cl)cc1	1.2*	100.6*	1.7*	-8.3	2.3	.
O=C(NCCc1cccc(Cl)c1)c1cccs1	.	5.4	.	-5.7	.	-0.296
CCOC(=O)c1c(NC(=O)COC(=O)C2CC2C)sc(C)c1C (centres undefined)	.	7.2	.	-2.0	.	-0.463
CS(=O)(=O)N1CCC(C(=O)N2CCN(C(c3ccccc3)c3ccccc3)CC2)CC1	.	67.0*	.	-2.3	.	.
COc1ccc(/C=C2\CCCC3C2=NN(C(=O)c2ccco2)C3c2ccc(OC)c(OC)c2)cc1OC (centres undefined)	2.5*	29.2	5.6*	-2.3	.	.
CC(=S)/C=C1\Sc2ccccc2N1C	80.0	99.2*	71.4	3.6	.	1.15
C[n+]1c2n(c3ccccc31)N=C(c1ccc(-c3ccccc3)cc1)CS2	.	100.3*	.	4.4	.	-0.831
COP(=O)(OC)C(NC(=O)Nc1ccccc1)c1ccccc1 (centres undefined)	.	.	.	4.5	.	.
O=C(O)COc1ccc2c3c(c(=O)oc2c1)CCCC3	.	-3.6	.	-1.8	40.0	0.577
COc1ccc(NC(=O)Cn2c(C(C)C)nc(C)cc2=O)cc1Cl	.	-1.1	.	2.8	.	-0.699
SMILES	HCT116 PTEN-null	L major viab	HCT116 bCat-KO	p97 inhibitor	INS promoter inh	ROMK primary
O=C(Oc1cncc(Cl)c1)c1ccco1	100.8	-4.0	90.3	2.2	-6.9	.
COC(=O)C(C)NC(=O)c1ccc(C(C)(C)C)cc1 (centres undefined)	102.4	-7.3	92.2	4.3	-56.2	.
CCc1cccc(C)c1NC(=O)c1ccc(CN2CCc3ccccc3C2)cc1	73.0	65.7*	76.2	-1.7	40.6	.
CNc1nc(Cl)c(SC)c(N2CCOCC2)n1	.	-5.5	.	2.8	22.2	-0.16
CCN1CC(CN(C)Cc2cn(-c3ccc(C)cc3)nc2-c2cccc(C)c2)CC1=O (centres undefined)	.	7.8	.	-0.3	19.1	-1.09
COc1ccccc1-c1nc(C#N)c(N2CCN(C(c3ccccc3)c3ccccc3)CC2)o1	101.9	5.3	101.0	4.8	72.7*	.
O=C(CSc1ccc(Cl)cc1)N1CCN(c2c(Cl)cccc2[N+](=O)[O-])CC1	62.4	64.8*	58.7	-4.7	3.2	.
CCOC(=O)c1nnn(-c2nc(N(C)C)nc(N(C)C)n2)c1C	.	0.3	.	-2.6	.	2.03
COc1ccc(NC(=O)COc2nc3ccccc3nc2N2CCOCC2)c(OC)c1	.	-5.9	.	5.8	.	0.464
CCOCCCn1c(=N)c(C(N)=S)cc2c(=O)n3cccc(C)c3nc21	63.6	43.3	74.0	-0.3	-77.3	.
COc1ccc(CN(C)C(=O)COC(=O)c2c(-c3ccccc3Cl)noc2C)cc1	.	26.1	.	2.7	.	-3.16
Cc1ccc(NC(=O)C2CCN(S(=O)(=O)c3ccc(F)cc3)CC2)cc1	101.0	99.4*	92.7	2.2	28.6	-0.535
COc1ccc(C(=O)C2CCCN(Cc3cccn3-c3ccc(Cl)cn3)C2)c(OC)c1 (centres undefined)	.	95.3*	.	-0.5	-39.1	-1.89
COc1ccc(C(=O)C2CCCN(Cc3cnc(N4CCOCC4)s3)C2)c(OC)c1 (centres undefined)	.	84.5*	.	0.5	.	0.339
CC1COC(=O)C(NNc2ccc(Cl)c(Cl)c2)=N1 (centres undefined)	.	99.6*	.	2.9	.	-0.163
CC1CC(=O)Nc2ccccc2N1S(=O)(=O)c1cccc(Cl)c1 (centres undefined)	87.6	-5.4	85.3	7.4	51.6	.
Cc1onc(-c2ccccc2)c1C(=O)OCC(=O)Nc1ccc2c(c1)OCO2	93.8	1.8	78.3	3.4	-3.0	-0.211
CC1(C)CC(=O)C(=Cc2cn(-c3ccccc3)nc2-c2ccc(Cl)cc2)C(=O)C1	8.1	68.7*	13.5	0.8	50.0	.
Cc1ccccc1Nc1c(F)c(F)c(F)c(F)c1C(=O)O	.	-9.0	.	-3.6	.	-0.66
O=C(Cn1cc2c(n1)CCCC2)NC1CCCCCC1	93.9	-5.4	78.0	-0.2	-10.0	.
CC1(C)CC(=O)C2=C(C1)OC(N)=C(C#N)C2C#Cc1ccccc1 (centres undefined)	18.2	39.2	19.6	-1.3	7.1	-0.309
O=C1NC(c2cccc([N+](=O)[O-])c2)Oc2ccccc21 (centres undefined)	.	5.3	.	1.9	-6.2	-0.266
CCC1CCCCN1CC(C)(C)NS(=O)(=O)c1ccccc1 (centres undefined)	.	.	.	0.4	.	.
O=C(Nc1cc2nn(-c3ccccc3)nc2cc1Cl)c1ccco1	3.4*	-5.8	1.7*	0.2	-27.3	.
COc1ccc(C[C@H]2CN3C(=NC[C@@H]3Cc3ccc(O)cc3)N2CCNC(=O)c2ccc(C)c(Br)c2)cc1	.	20.6	.	13.1	.	.
SMILES	HCT116 PTEN-null	L major viab	HCT116 bCat-KO	p97 inhibitor	INS promoter inh	ROMK primary
CC(C)S(=O)(=O)c1csc(NC(=O)Nc2ccc(Cl)cc2)c1	.	.	.	5.3	.	.
COCCNCC(=O)Nc1ccc(OC(F)(F)F)cc1	.	-8.5	.	4.0	41.7	0.553
COc1ccc(CN(C)C(C)C(=O)Nc2ccc(S(=O)(=O)N3CCCC3)cc2)c(OC)c1OC (centres undefined)	.	27.0	.	-2.3	7.1	-1.63
CCOc1c(Cl)cc(CNCC(C)C)cc1OC	89.7	80.3*	93.7	3.9	.	-0.312
CCN(CC)CCNC1=NCCn2c1cc1cc(OC)ccc12	45.2	95.9*	49.9	-3.3	-48.1	-1.25
CC(C)c1cc(N2CCN(C(=O)c3ccco3)CC2)n2c(nc3ccccc32)c1C#N	86.1	51.8*	92.7	7.3	.	.
CN(C)c1ccc(/C=C/c2ccncc2)cc1	101.0	0.1	87.8	4.4	-86.8	.
Cc1ccc(F)cc1NC(=O)N1c2ccccc2NC(=O)CC1C (centres undefined)	.	.	.	3.5	.	-0.00613
